# Laboratory results published in PubChem BioAssay (Tox21).
# Values without a mark were called inactive. Records with an inconclusive call do not appear. Entries that show only a call come without a potency. Active and inactive are the calls of the source. Unless noted, calls come from the whole dose curve; as a rule, active = well fitted curve in the direction sought with a large enough effect in the repeat runs; inconclusive = weak or mixed curves; inactive = no such curve, though single readings can be large; an effect the other way counts as inactive or inconclusive.
# Experiments:
# [1] = qHTS assay for small molecules that induce genotoxicity in human embryonic kidney cells expressing luciferase-tagged ATAD5 (AID 651632); note: nearly all actives have a fitted effect of over 15% in size
# How it was run: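 A rise in luciferase signal from ATAD5-tagged HEK293T cells marks genetic stress. Cells were exposed to compounds for 16 hr at 37C, 5% CO2, then luciferase was quantified after a 30 min room-temperature incubation with Amplite.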
# [2] = qHTS assay to test for compound auto fluorescence at 590 nm (red) in HepG2 cells (AID 720674)
# How it was run: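 Seeding: 2,000 HepG2 cells/well, MEM/10% FBS, overnight 37 C. Dosing: compound vs DMSO. Incubation: 1 hr, 37 C, 5% CO2. Read: fluorescence 540 ex/590 em, Rose Bengal sodium as red reference.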
# [3] = qHTS assay to test for compound auto fluorescence at 535 nm (green) in HepG2 cells (AID 720675)
# [4] = qHTS assay to test for compound auto fluorescence at 460 nm (blue) in HEK293 cells (AID 720678)
# How it was run: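 HEK293 cells (2,000/well, medium with 10% dialyzed FBS) attached 4-5 hr, then exposed to compound overnight at 37C, 5% CO2. Blue fluorescence read at 405/460 nm, with triamterene as reference fluorophore.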
# [5] = qHTS assay to test for compound auto fluorescence at 590 nm (red) in HEK293 cells (AID 720679)
# How it was run: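 HEK293 cells (2,000/well, 10% dialyzed FBS) attached 4-5 hr, then dosed with compound or DMSO and incubated overnight at 37C, 5% CO2. Red fluorescence read at 540/590 nm, Rose Bengal sodium as reference fluorophore.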
# [6] = qHTS assay for small molecules that induce genotoxicity in human embryonic kidney cells expressing luciferase-tagged ATAD5 - cell viability (AID 651634; calls by dose curve; note: nearly all actives have a fitted effect of over 25% in size; note: potency is the fitted concentration of half-maximal effect)
# How it was run: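 Cytotoxicity counter-readout: after 15.5 hr compound treatment at 37C, live-cell protease activity in ATAD5-luciferase HEK293T cells measured by CellTiter-Fluor fluorescence, 30 min development at 37C.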
# [7] = qHTS assay for small molecule disruptors of the mitochondrial membrane potential - cell viability (AID 720634; calls by dose curve; note: nearly all actives have a fitted effect of over 20% in size; note: potency is the fitted concentration of half-maximal effect)
# How it was run: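 Cytotoxicity was quantified from ATP content by CellTiter-Glo luminescence in the same wells as the MMP dye read-out. HepG2 (2,000 cells/well) were plated overnight and exposed to compounds for 1 hr at 37 C.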
# [8] = qHTS assay for small molecule disruptors of the mitochondrial membrane potential (AID 720635); note: potency is the fitted concentration of half-maximal effect
# How it was run: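 HepG2 cells exposed to compound 1 hr at 37C, then Mito-MPS dye 30 min. Ratio read of aggregate (540/590 nm) versus monomer (490/535 nm) fluorescence.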
# [9] = qHTS assay for small molecule agonists of the p53 signaling pathway - cell viability (AID 651633; calls by dose curve; note: nearly all actives have a fitted effect of over 30% in size; note: potency is the fitted concentration of half-maximal effect)
# How it was run: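 p53RE-bla cells were treated with compound for 16 hours at 37 C. Cytotoxicity was then measured as CellTiter-Glo luminescence after 30 min at room temperature.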
structure (smiles),measurement,setting,value
O=C(Nc1ccccc1)OCC(CN1CCCCC1)OC(=O)Nc1ccccc1 (configuration not stated),Potency,[1],inactive
same,"fluorescence, relative to Rose Bengal",[2],-0.654% [at 18.6 µM]
same,"fluorescence, % of fluorescein control",[3],0.0386% [at 18.6 µM]
same,"fluorescence, % of triamterene",[4],0.0079% [at 18.6 µM]
same,"fluorescence, % of fluorescent control",[5],0.0612% [at 18.6 µM]
Cn1c(NCCN(CCO)CCCc2ccc([N+](=O)[O-])cc2)cc(=O)n(C)c1=O,Potency,[1],inactive
same,Potency,[6],inactive
same,Potency,[7],inactive
same,outcome,[2],inactive
same,outcome,[3],inactive
same,Potency,[4],inactive
same,outcome,[5],inactive
CC(Cc1cccc(C(F)(F)F)c1)NCCOC(=O)c1ccccc1 (configuration not stated),Potency,[1],inactive
same,outcome,[2],inactive
same,outcome,[3],inactive
same,Potency,[4],inactive
same,outcome,[5],inactive
O=C(Cl)c1ccc([N+](=O)[O-])cc1,Potency,[1],inactive
same,Potency,[6],inactive
same,Potency,[7],inactive
same,Potency,[8],inactive
same,outcome,[2],inactive
same,outcome,[3],inactive
same,Potency,[4],inactive
same,outcome,[5],inactive
NCCCN(CCO)CCO,Potency,[1],inactive
same,outcome,[3],inactive
same,Potency,[4],inactive
same,outcome,[5],inactive
CCN(CC)CCNC(C(=O)OCCC(C)C)c1ccccc1 (configuration not stated),Potency,[1],inactive
same,Potency,[6],inactive
same,Potency,[7],inactive
same,outcome,[2],inactive
CC(C)(C)c1cc(CO)cc(C(C)(C)C)c1O,Potency,[1],inactive
same,Potency,[6],inactive
same,Potency,[8],49.5 µM (active)
same,outcome,[2],inactive
same,outcome,[3],inactive
same,Potency,[4],inactive
same,outcome,[5],inactive
COC(Cc1ccccc1)OC,Potency,[1],inactive
same,Potency,[6],inactive
same,Potency,[7],inactive
same,outcome,[2],inactive
same,outcome,[3],inactive
same,Potency,[4],inactive
same,outcome,[5],inactive
CC1(C)CCC(C)(C)c2cc(NC(=O)c3ccc(C(=O)O)cc3)ccc21,Potency,[1],inactive
same,Potency,[7],inactive
same,Potency,[8],24.8 µM (active)
same,outcome,[2],inactive
same,outcome,[3],inactive
same,Potency,[4],inactive
same,outcome,[5],inactive
Cc1occc1S,Potency,[1],inactive
same,Potency,[7],inactive
same,Potency,[8],inactive
same,outcome,[2],inactive
same,outcome,[3],inactive
same,Potency,[4],inactive
same,outcome,[5],inactive
COC(=O)CSc1cc(N=c2sc(=O)n3n2CCCC3)c(F)cc1Cl,Potency,[1],inactive
same,Potency,[9],inactive
same,outcome,[2],inactive
same,outcome,[3],inactive
same,Potency,[4],inactive
same,outcome,[5],inactive
CN1CCC[C@@H]1c1cccnc1,Potency,[1],inactive
same,Potency,[7],inactive
same,Potency,[8],inactive
same,outcome,[2],inactive
same,outcome,[3],inactive
same,Potency,[4],inactive
same,outcome,[5],inactive
NC(N)=N/N=C/c1c(Cl)cccc1Cl,Potency,[1],inactive
same,Potency,[9],inactive
same,outcome,[3],inactive
same,outcome,[5],inactive
O=S1(=O)N=C(O)c2ccccc21,Potency,[6],inactive
same,Potency,[7],inactive
same,Potency,[8],inactive
same,outcome,[2],inactive
same,Potency,[4],inactive
COc1cc(C(C)(C)C)c(O)c(C(C)(C)C)c1,Potency,[1],inactive
same,Potency,[7],inactive
same,Potency,[8],27.3 µM (active)
same,outcome,[2],inactive
same,outcome,[3],inactive
same,Potency,[4],inactive
same,outcome,[5],inactive
CCCCCCCCC(CO)CCCCCC (configuration not stated),Potency,[1],inactive
same,Potency,[6],inactive
same,Potency,[7],inactive
same,outcome,[2],inactive
same,outcome,[3],inactive
same,Potency,[4],inactive
same,outcome,[5],inactive
CCOc1nc2cccc(C(=O)O)c2n1Cc1ccc(-c2ccccc2-c2nn[nH]n2)cc1,Potency,[1],inactive
same,Potency,[6],inactive
same,Potency,[7],inactive
same,Potency,[8],8.41 µM (active)
same,outcome,[2],inactive
same,outcome,[3],inactive
same,outcome,[5],inactive
O=C1c2cccc(O)c2C(=O)c2c(O)cc(CO)cc21,Potency,[1],inactive
same,Potency,[6],inactive
same,Potency,[7],inactive
same,Potency,[8],0.864 µM (active)
same,outcome,[3],inactive
same,Potency,[4],inactive
same,outcome,[5],inactive
N#CCCNCCC#N,Potency,[1],inactive
same,Potency,[9],inactive
same,Potency,[8],inactive
same,outcome,[3],inactive
same,Potency,[4],inactive
same,outcome,[5],inactive
CN1CCC(=C2c3ccccc3C=Cc3ccccc32)CC1,Potency,[1],inactive
same,Potency,[6],inactive
same,Potency,[7],inactive
same,outcome,[2],inactive
same,outcome,[3],inactive
same,Potency,[4],inactive
same,outcome,[5],inactive
CCN1CCC[C@H]1CNC(=O)c1c(OC)ccc(Br)c1OC,Potency,[1],inactive
same,Potency,[6],inactive
same,Potency,[7],inactive
same,Potency,[8],inactive
same,outcome,[2],inactive
same,outcome,[3],inactive
same,Potency,[4],inactive
same,outcome,[5],inactive
CC(C(=O)O)c1ccc(C(=O)c2ccccc2)s1 (configuration not stated),Potency,[1],inactive
same,Potency,[6],inactive
same,"fluorescence, relative to Rose Bengal",[2],-0.233% [at 18.6 µM]
same,"fluorescence, % of fluorescein control",[3],-0.0168% [at 18.6 µM]
same,"fluorescence, % of triamterene",[4],0.0309% [at 18.6 µM]
same,"fluorescence, % of fluorescent control",[5],-0.0493% [at 18.6 µM]
NC(N)=NN=C(/C=C/c1ccc([N+](=O)[O-])o1)/C=C/c1ccc([N+](=O)[O-])o1,Potency,[6],10.6 µM (active)
same,Potency,[7],18.8 µM (active)
same,Potency,[8],2.66 µM (active)
same,outcome,[2],inactive
same,outcome,[3],inactive
same,Potency,[4],inactive
same,outcome,[5],inactive
O=[N+]([O-])c1cccc(Cl)c1Cl,Potency,[1],inactive
same,Potency,[6],inactive
same,Potency,[7],inactive
same,Potency,[8],inactive
same,outcome,[2],inactive
same,outcome,[3],inactive
same,outcome,[5],inactive
C=CC(=O)OCC(C)OCC(C)OCC(C)OC(=O)C=C (configuration not stated),Potency,[9],24.3 µM (active)
same,Potency,[7],inactive
same,outcome,[2],inactive
same,outcome,[3],inactive
same,Potency,[4],inactive
same,outcome,[5],inactive
C=C(C)C(=O)OCCN(C)C,Potency,[1],inactive
same,Potency,[6],inactive
same,outcome,[3],inactive
same,Potency,[4],inactive
same,outcome,[5],inactive
O=C(O)C(c1ccc(Cl)cc1)c1ccc(Cl)cc1,Potency,[1],inactive
same,Potency,[6],inactive
same,outcome,[3],inactive
same,Potency,[4],inactive
same,outcome,[5],inactive
COc1ccc([C@@H]2Sc3ccccc3N(CCN(C)C)C(=O)[C@@H]2OC(C)=O)cc1,Potency,[1],inactive
same,Potency,[6],inactive
same,Potency,[8],inactive
same,outcome,[2],inactive
same,outcome,[3],inactive
same,Potency,[4],inactive
same,outcome,[5],inactive
OC(CCN1CCCCC1)(c1ccccc1)C1CCCCC1 (configuration not stated),Potency,[1],inactive
same,Potency,[6],inactive
same,outcome,[2],inactive
same,outcome,[3],inactive
same,Potency,[4],inactive
same,outcome,[5],inactive
CC(C)(C)c1cc(O)c(C(C)(C)C)cc1O,Potency,[1],inactive
same,Potency,[6],inactive
same,Potency,[8],6.11 µM (active)
same,outcome,[2],inactive
same,outcome,[3],inactive
same,Potency,[4],inactive
